# From PubChem BioAssay
# GSTO1 counter = inhibitors of recombinant GSTO1, primary screen, counter-screen for RBBP9 inhibitor project, biochemical, fluorescence polarization. activity-based probe fluorescence polarization. inhibition, % at 5.96 µM. 1.1% of 300,000 active. AID 1974, 2009;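 active = inhibition above the campaign mean inhibition plus 3 SD, cut at about 35% in these data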;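 also: 0% = GSTO1-1 with DMSO and 100% = wells lacking GSTO1-1 enzyme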
# Target sequence (P78417 whole entry, looked up): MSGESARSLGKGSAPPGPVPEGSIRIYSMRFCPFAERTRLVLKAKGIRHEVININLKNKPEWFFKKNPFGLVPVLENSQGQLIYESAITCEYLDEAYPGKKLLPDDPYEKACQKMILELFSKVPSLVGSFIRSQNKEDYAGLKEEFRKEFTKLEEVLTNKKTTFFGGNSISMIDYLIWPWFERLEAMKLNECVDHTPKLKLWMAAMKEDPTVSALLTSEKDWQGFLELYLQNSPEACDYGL
# Fam108B inh = mouse Fam108B serine hydrolase inhibitors, primary screen, counter-screen for RBBP9 inhibitor project, biochemical, fluorescence polarization. inhibition, % at 9.51 µM. 0.33% of 300,000 active. recombinant Fam108B, FP-Rh probe fluorescence polarization. AID 1947, 2009;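 active = inhibition above the screen mean inhibition plus 3 SD, computed separately per campaign, cut at about 18% in these data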;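 also: inhibitors lower polarization as less probe binds the enzyme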
# PAD4 FP inh = human PAD4 inhibitors, primary screen, biochemical, fluorescence polarization, 1536-well format | recombinant PAD4, RCA probe fluorescence polarization | inhibition, % at 6.36 µM | 0.41% of 330,000 active | AID 485272, 2010;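 active = percent inhibition above a cutoff equal to the mean of all tested compounds plus 3 SD, cut at about 15% in these data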;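 also: 0% = PAD4 with RCA probe and DMSO and 100% = probe without PAD4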
# pPAFAH inh = pPAFAH enzyme inhibitors, primary screen, biochemical, fluorescence polarization, human. 1.5% of 330,000 active. inhibition, % at 3.39 µM. Platelet-activating factor acetylhydrolase (Homo sapiens), Q13093. AID 463082, 2010. recombinant pPAFAH, FP-rhodamine probe fluorescence polarization;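 active = inhibition above the mean inhibition across the screen plus 3 SD, cut at about 25% in these data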;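 also: inhibitors block binding of the rhodamine activity-based probe so polarization drops; 0% = enzyme with DMSO and 100% = wells lacking pPAFAH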
# PME-1 inh = PME-1 inhibitors via competitive probe labeling, primary screen, biochemical, fluorescence polarization, FP-Rh probe, HTS | 0.53% of 320,000 active | recombinant PME-1 | Protein phosphatase methylesterase 1 (Homo sapiens), Q9Y570 | inhibition, % at 5.9 µM;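 active = inhibition above the campaign mean of all compounds plus 3 SD, cut at about 26% in these data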;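 also: competitive labeling of PME-1 active site by serine hydrolase directed probe; 0% = PME-1 with DMSO and 100% = wells lacking PME-1 enzyme; inhibitors block probe labeling so polarization falls and inhibition rises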
# GSTO1 confirm = GSTO1 inhibitor hit confirmation, counter-screen for RBBP9 inhibitor project, biochemical, fluorescence polarization, triplicate. shares compounds with GSTO1 counter. recombinant GSTO1, probe fluorescence polarization. inhibition, % at 5.96 µM. 54% of 2,400 active. AID 2176, 2009;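 active = inhibition above the primary screen's cutoff, its mean inhibition plus 3 SD, cut at about 35% in these data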;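 also: loss of polarization as inhibitors block binding of rhodamine sulfonate ester activity probe; 0% = GSTO1 with DMSO and 100% = wells lacking GSTO1 enzyme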
# Numbers without * were called inactive; . = no result shown. Most compounds without a hit are left out; they make up all but 2.3% or so of the library.
SMILES,GSTO1 counter,Fam108B inh,PAD4 FP inh,pPAFAH inh,PME-1 inh,GSTO1 confirm
Oc1ccc2ccccc2c1C1Nc2cccc3cccc(c23)N1,42*,10,-4,15,12,24
COC(=O)CCCC1=CC2=C(c3ccccc3)C(=O)C(C)(OC(=O)C3CCCC3)C(=O)C2=CN1Cc1ccc2c(c1)OCO2 (stereo unspecified),48*,1,0,6,-4,13
NC1=C(Br)C(=O)c2ccccc2C1=O,66*,5,4,0,7,28
Cc1cc(C)n2nc(C(=O)Nc3ccc4c(c3)CCC4)nc2n1,0,-1,-8,-4,1,.
O=C(NCCc1ccccc1)c1ccc(Cl)nc1,3,1,0,2,-2,.
COC(=O)[C@H]1C[C@H](O)CN1S(=O)(=O)c1ccc(Br)cc1F,.,.,-1,3,.,.
O=c1oc(Cc2ccccc2)nc2ccccc12,0,2,-1,2,-4,.
NC(=O)C(=O)N/N=C/c1c2ccccc2cc2ccccc12,-1,-3,-1,4,-3,.
O=C1CC(CC(=O)N/N=C/c2ccccc2[N+](=O)[O-])=NN1,52*,-3,14,1,-6,12
COc1ccc(NC(=O)CN2C(=O)C(C)Oc3ccccc32)cc1OC (stereo unspecified),2,-2,-3,5,3,.
N#CC1=C(S)N(c2ccccc2)C(c2cccs2)NC1=O (stereo unspecified),-4,1,5,2,7,.
Cc1cccc(C)c1NC(=O)CN(C)C(=O)c1ccc(-n2cncn2)c([N+](=O)[O-])c1,1,-3,-6,-5,-2,.
CCCc1ccc(OC(=O)c2ccc(O)cc2Cl)cc1,11,4,-4,4,-6,.
CC1Cc2cc(/C(O)=C3/C(=O)C(=O)N(CCCN4CCOCC4)C3c3ccc(C(C)C)cc3)ccc2O1 (stereo unspecified),2,2,-3,8,5,.
CC1=NN(c2ccc(N)cc2)C(=O)C1,50*,5,-5,10,3,14
COc1cccc(C(=O)/C=C/Nc2ccc(NC(C)=O)cc2)c1,2,2,-3,7,6,.
O=C(NCCN1CCOCC1)NC1(C(F)(F)F)Oc2ccccc2O1,57*,-1,-2,0,-4,5
CC1(OC(=O)CCc2ccccc2)C(=O)C=C2C=C(c3ccc(C#N)cc3)N(C3CCCCC3)C=C2C1=O (stereo unspecified),45*,4,-5,15,0,12
Cc1cccc(-c2nnc(SCCOc3ccc4c(C)cc(=O)oc4c3)o2)c1,40*,-3,-1,0,-1,25
O=C1C=CC(=O)C(C2=C3C(=O)N(CCc4ccccc4)CC(=O)N3CCC2)=C1,75*,2,-1,20,-4,7
O=C1/C(=N\S(=O)(=O)c2cccs2)C([n+]2cccc(Cc3ccccc3)c2)=C([O-])c2ccccc21,87*,3,5,-4,2,83*
Cc1cc(NC(=O)CSCC(=O)OCc2nnc(-c3ccc(F)cc3)o2)no1,.,.,-3,4,.,.
O=c1[nH]c(C2CCN(S(=O)(=O)c3ccccc3C(F)(F)F)CC2)nc2c1nnn2Cc1cccc(F)c1,47*,-3,-1,-2,19,50*
Cc1ccc(NC(=O)CCl)c(C)c1,82*,0,2,-3,-6,91*
N#C/C(=C\c1c(N2CCC(C(N)=O)CC2)nc2ccccn2c1=O)C(=O)NCc1ccco1,45*,-2,1,4,-8,8
SMILES,GSTO1 counter,Fam108B inh,PAD4 FP inh,pPAFAH inh,PME-1 inh,GSTO1 confirm
O=C(O)/C=C\C(=O)Nc1ccc(N2CCN(c3cccc(Cl)c3)CC2)cc1,45*,0,3,15,7,7
COc1ccc(S(=O)(=O)N(C(=O)c2ccco2)c2cc3sc(=O)oc3c3ccccc23)cc1,64*,7,9,10,12,19
COc1ccc(NC(=O)CCN2CCN(S(=O)(=O)c3ccc(Br)cc3)CC2)cc1,71*,1,1,8,5,6
CCC(=O)N(c1ccc(C(=O)O)cc1)c1nc(-c2ccc(OC)cc2)c(C)s1,5,-1,-4,6,-3,.
CCOC(=O)c1c(NC(=O)C2CCCCC2C(=O)O)sc2c1CCCCC2 (stereo unspecified),54*,1,1,8,-1,47*
COc1ccc(Oc2ccc(C(F)(F)F)cc2NC(=O)CC(CC(=O)O)c2ccccc2)cc1 (stereo unspecified),43*,3,4,24,-1,2
CC(=O)Nc1c(S(=O)(=O)c2ccccc2)c2nc3ccccc3nc2n1Cc1ccccc1,1,5,1,10,1,.
COC(=O)CN1C(=O)C2(C(C#N)=C(N)Oc3n[nH]c(-c4cccs4)c32)c2ccccc21 (stereo unspecified),9,-3,-10,-2,1,.
O=S(=O)([N-]c1nc2ccccc2nc1-[n+]1ccc(CCCc2ccccc2)cc1)c1cccs1,-9,-1,-1,4,12,.
OCC1=C[C@@H](O)[C@@H]2C=CO[C@@H](O[C@@H]3O[C@H](CO)[C@@H](O)[C@H](O)[C@H]3O)[C@H]12,.,.,-8,-5,.,.
COc1ccc(S(=O)(=O)N2CCOCC2)cc1NC(=O)CN1CCN(C)CC1,38*,2,-3,0,3,4
NS(=O)(=O)c1ccc(CCNC(=O)NC2(C(F)(F)F)Oc3ccccc3O2)cc1,47*,2,-1,4,-4,2
Cc1cc2c(NC(=O)CC(C)(C)CC(=O)O)cccc2nn1,42*,4,-1,9,-7,7
COc1ccc(CCNC(=O)COC(=O)c2ccc(N3CCCC3=O)cc2)cc1OC,16,3,0,6,-4,.
Cc1onc(-c2ccccc2)c1C(=O)NNC(=O)c1ccccc1O,47*,4,2,-1,-5,6
COc1cccc(NC(=O)/C=C/c2ccco2)c1,3,-1,-2,6,-5,.
CCOC(=O)c1c(C)n(C)c2cc(Br)c(O)c(O)c12,45*,-2,-10,7,4,13
